# Source: PubChem BioAssay AID1347165 (National Center for Advancing Translational Sciences (NCATS), 2019)
# Out of some 220,000 compounds screened, about 5,700 (2.6%) were called active. Roughly 18% stayed inconclusive and do not appear here. The list comes from a sample in which actives are over-represented; it also holds similar structures and randomly drawn compounds. Values without a mark were called inactive. Calls follow the shape of the dose curve; as a rule, active = well fitted inhibition curve with a large enough effect; inconclusive = small, poorly fitted or top-dose-only effect; inactive = no such curve, though single readings can be large or run the other way.
# Biological target: Lysine-specific demethylase 5B (Homo sapiens) (UniProt Q9UGL1)
# Experiment: Primary screen for KDM5B Histone Demethylases FDH-coupled qHTS; also: nearly all actives have a fitted effect of over 70% in size; as to activity change, negative = inhibition: 0% is about no effect
# Settings: FDH-coupled NADH fluorescence (FDH is formaldehyde dehydrogenase); series mostly up to 57.7 µM; activity change, negative = inhibition: at the top concentration
# In short: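 Compound dilutions met 200 nM (final) KDM5BΔAP for 10 min at room temperature before substrate addition. The substrate mix held 12.5 µM H3K4me3 with cofactors 25 µM α-ketoglutarate and 50 µM Fe²⁺. NADH signal gain over 30 min defined activity.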
# Potency is read from the fitted curve at half-maximal effect.
# Lysine-specific demethylase 5B (Homo sapiens), sequence (Q9UGL1 whole entry, looked up): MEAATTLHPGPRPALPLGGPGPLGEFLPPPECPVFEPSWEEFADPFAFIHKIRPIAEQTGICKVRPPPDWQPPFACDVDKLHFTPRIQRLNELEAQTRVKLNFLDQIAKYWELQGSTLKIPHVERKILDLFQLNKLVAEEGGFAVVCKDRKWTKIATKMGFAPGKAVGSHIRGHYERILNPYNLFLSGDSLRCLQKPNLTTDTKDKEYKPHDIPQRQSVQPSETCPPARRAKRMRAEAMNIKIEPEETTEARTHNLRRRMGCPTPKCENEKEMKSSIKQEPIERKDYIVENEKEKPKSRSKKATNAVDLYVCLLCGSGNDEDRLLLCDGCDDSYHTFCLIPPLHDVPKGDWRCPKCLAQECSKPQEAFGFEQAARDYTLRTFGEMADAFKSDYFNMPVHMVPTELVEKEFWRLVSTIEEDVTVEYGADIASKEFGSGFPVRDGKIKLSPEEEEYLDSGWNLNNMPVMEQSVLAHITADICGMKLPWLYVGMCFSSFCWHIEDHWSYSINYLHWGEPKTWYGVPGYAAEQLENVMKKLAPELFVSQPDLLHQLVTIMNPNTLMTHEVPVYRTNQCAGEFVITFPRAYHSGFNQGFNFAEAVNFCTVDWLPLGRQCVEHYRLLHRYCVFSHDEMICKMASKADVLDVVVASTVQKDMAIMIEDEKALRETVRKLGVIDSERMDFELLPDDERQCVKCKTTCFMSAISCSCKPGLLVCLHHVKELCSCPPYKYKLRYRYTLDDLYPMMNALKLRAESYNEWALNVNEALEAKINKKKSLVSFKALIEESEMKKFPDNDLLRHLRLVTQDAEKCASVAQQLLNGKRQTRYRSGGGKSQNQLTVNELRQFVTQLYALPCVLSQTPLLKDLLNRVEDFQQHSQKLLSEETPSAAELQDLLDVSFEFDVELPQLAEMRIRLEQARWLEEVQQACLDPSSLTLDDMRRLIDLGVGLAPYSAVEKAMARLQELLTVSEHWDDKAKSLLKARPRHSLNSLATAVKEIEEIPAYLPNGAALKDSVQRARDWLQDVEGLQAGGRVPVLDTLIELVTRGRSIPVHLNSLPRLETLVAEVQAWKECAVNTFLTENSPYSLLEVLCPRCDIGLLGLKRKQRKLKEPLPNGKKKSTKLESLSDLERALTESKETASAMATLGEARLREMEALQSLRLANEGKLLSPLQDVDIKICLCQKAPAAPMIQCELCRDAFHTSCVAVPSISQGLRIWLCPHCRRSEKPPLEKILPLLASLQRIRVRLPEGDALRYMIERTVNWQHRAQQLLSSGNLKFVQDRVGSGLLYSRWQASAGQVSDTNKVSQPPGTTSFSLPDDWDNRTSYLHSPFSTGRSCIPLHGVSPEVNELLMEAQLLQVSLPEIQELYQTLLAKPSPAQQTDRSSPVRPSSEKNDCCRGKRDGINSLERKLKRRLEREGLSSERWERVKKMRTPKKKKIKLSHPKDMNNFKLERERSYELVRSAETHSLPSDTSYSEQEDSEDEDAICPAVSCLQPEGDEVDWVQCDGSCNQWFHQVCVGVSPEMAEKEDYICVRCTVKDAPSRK
SMILES,"activity change, negative = inhibition",Potency
Cc1c(-c2ccc(Cl)cc2)nc2ccccc2c1C(=O)NC1CCCCCCC1,-6.4%,–
O=C(COC(=O)Cc1ccc(Cl)c(Cl)c1)NCc1ccc(F)cc1,5.54%,–
Cc1cccc(C)c1OCC(O)Cn1cnc2c(cnn2-c2ccc(F)cc2)c1=O (stereo not given),5.4%,–
NC(=O)c1cccc(-c2ncc3c(n2)OCCN(CC2CC2)C3=O)c1,-6.2% [at 86.2 µM],–
COCC(=O)N[C@H]1C[C@H]2C(=O)Nc3ccc(/C=C/c4ccc(OC)cc4)cc3C(=O)N2C1,–,28.2 µM (active)
Cc1c(C)n2c3c(=O)[nH]c(=O)n(C)c3nc2n1CCN1CCN(Cc2ccc(F)cc2)CC1,16.1%,–
COc1ccc(S(=O)(=O)N(C)Cc2nc(-c3ccc(OC(F)(F)F)cc3)no2)cc1,-5.21%,–
COc1ccc(CN2C[C@H](O)C[C@H]2c2nc(-c3ccc4c(c3)OCO4)no2)c(OC)c1OC,-8.22%,–
COc1ccc(CN[C@@H]2CCC[C@@H](C(=O)NCc3cc(C)on3)CC(=O)N(C)C2)cn1,-11.1% [at 86.2 µM],–
O=C(NC1CCN(c2nc3ncccc3o2)CC1)c1ccc(F)cc1,–,35.5 µM (active)
CC1(C)C2CCC1(CS(=O)(=O)NCCc1c[nH]c3ccccc13)C(=O)C2 (stereo not given),-1.56%,–
CC(C)=CC(=O)N1C[C@@H](NC(=O)Nc2ccc(F)cc2F)C[C@H]1C(=O)N[C@H](Cc1ccccc1)C(N)=O,-12.3%,–
O=C(c1cccc(C(F)(F)F)c1)N1C[C@@H](CO)[C@H](c2ccccn2)C1,-1.06%,–
CC(=O)c1c(SCC(=O)Nc2ccc(F)cc2F)nc(=O)[nH]c1C,-2.3%,–
Cc1ccc2c(COC(=O)COc3ccc(C)c(C)c3)cc(=O)oc2c1,9.56%,–
COc1ccc(CCC(=O)N2C[C@@H](Oc3ccccc3)C[C@H]2C(=O)N2CCOCC2)cc1,9.49%,–
CCOc1ccc(CC(=O)N2C[C@@H](N)C[C@H]2C(=O)NC(C)C)cc1,-25.5%,–
CN1[C@@H](CCC(=O)N2CCN(c3ccccn3)CC2)CNC(=O)[C@@H]2[C@H]1CCN2Cc1csnn1,–,28.2 µM (active)
Cc1ccccc1CN1Cc2nc(NCc3ccncc3)ccc2OCC1=O,–,35.5 µM (active)
c1ccc([C@@H]2CNC[C@H]2COCC2CC2)nc1,–,15.8 µM (active)
Cc1cc(C)c(NC(=O)COc2ccc(C(=O)Nn3c(C)ccc3C)cc2)c(C)c1,-27.9%,–
Oc1c(-c2ccccc2)nc2sc3c(c2c1-c1ccccc1)CCCC3,-25.6%,–
Cc1ccc(-c2ccc3nnc(CNC(=O)c4ccncc4)n3n2)cc1C,–,28.2 µM (active)
NC(=O)c1ccc(CN(Cc2cccs2)C2CC2)cc1,-16.1%,–
Cc1ccc(S(=O)(=O)NCCC(=O)Nc2cccc(S(N)(=O)=O)c2)cc1C,31.2%,–

SMILES,"activity change, negative = inhibition",Potency
COc1ccc(Cl)cc1NC(=O)N1CCC2(CC1)N=C(c1ccc(C)c(C)c1)C(=O)N2,6.31%,–
CC(c1nc(-c2cccs2)no1)N(C)Cc1ccc(F)cc1F (stereo not given),12.1%,–
C=CCNC(=O)Nc1cc(NC(=O)Nc2ccccc2)ccc1C,-9.95%,–
Cc1c(-c2ccc(F)cc2)[nH]c2ccc(CNC(=O)c3ccc(CO)o3)cc12,–,22.4 µM (active)
C/C=C/c1ccc(OCC(=O)N2CCN(S(=O)(=O)c3ccccc3)CC2)c(OC)c1,-5.54%,–
Cc1cc(C)c(C(=O)Nc2ccccc2)c(SCC(=O)NC2CCCCC2)n1,6.57%,–
CCOc1nccnc1NC1CCN(C(=O)c2cccnc2)CC1,–,28.2 µM (active)
Cc1[nH]c(=O)[nH]c(=O)c1CCC(=O)Nc1nc(C(C)C)cs1,-2.21%,–
CCC(=O)Nc1ccc2nnc(-c3ccc(C(=O)Nc4ccc(OC)cc4)cc3)n2c1,–,25.1 µM (active)
COc1ccc(-c2[nH]ncc2CN2CCCC(C(=O)NCc3ccccc3)CCNC(=O)CC2)cc1 (stereo not given),-19.8%,–
N#CCc1ccc(OCC(O)Cn2cnc3ccc(Cl)cc3c2=O)cc1 (stereo not given),4.38%,–
O=C(COc1cccc(-n2cnnn2)c1)Nc1ccc(S(=O)(=O)N2CCOCC2)cc1,1.49%,–
COc1ccccc1Cc1nnc(NC(=O)c2cccc(NC(=O)c3ccccc3)c2)s1,-7.98%,–
Cc1ccccc1C(=O)NCc1c[nH]c2ncccc12,-7.61% [at 86.2 µM],–
Cc1ccc(-c2nc(N3CCOCC3)cc3c2CN(Cc2cnn(C)c2)C3=O)cn1,–,35.5 µM (active)
O=C(NC1CCCN(c2cc(-c3ccc(F)cc3)[nH]n2)C1)c1ccc(Br)cc1 (stereo not given),7.03%,–
CCOC(=O)C1CCN(CCC(=O)Nc2cc(OC)cc(OC)c2)CC1,-4.23%,–
C=CCn1c(COc2cc(C)c(Cl)c(C)c2)n[nH]c1=S,-9.76%,–
CCOC(=O)C1=C(N)Oc2c(oc(CO)cc2=O)C1c1ccccc1C(F)(F)F (stereo not given),-9.02%,–
O=C(NC1CCN(c2cc(-c3ccc(F)cc3)[nH]n2)C1)c1ccc2c(c1)OCO2 (stereo not given),-28%,–
CSCC[C@H](NC(=O)CSc1cc(Cl)ccc1Cl)c1nc2ccccc2[nH]1,4.03%,–
CSc1ccc(CNC23CC4CC(C)(CC(C)(C4)C2)C3)cc1,16.9%,–
COc1cccc(CNC(=O)CC(C)CC(=O)O)c1 (stereo not given),-3.92%,–
O=[N+]([O-])c1cccc(-c2noc([C@@H]3C[C@@H](O)CN3Cc3cccc(OC(F)(F)F)c3)n2)c1,-27%,–
O=C(c1cccnc1)N1CCN(c2cc(-c3ccccc3)[nH]n2)CC1,11.3%,–
